Measured values taken from the supplement of paper PMC13380429.
Unmarked numbers belong to inactive results.

Tested on: Vero E6 infected with SARS-CoV-2
Assay: inhibition of SARS-CoV-2 cytopathic effect; higher = more antiviral protection, active = above 15
Settings: 48 h

Structure (SMILES)	inhibition of SARS-CoV-2 cytopathic effect (1 nM) [%]	inhibition of SARS-CoV-2 cytopathic effect (8.33 nM) [%]	inhibition of SARS-CoV-2 cytopathic effect (100 nM) [%]	inhibition of SARS-CoV-2 cytopathic effect (833.33 nM) [%]	inhibition of SARS-CoV-2 cytopathic effect (10000 nM)
CC(=C(CCO)SSCC1CCCO1)N(C=O)Cc1cnc(C)nc1N (stereo in doubt) [fursultiamine]	2.52	0.44	2.45	-1.75	-2.11%
NC(=O)[C@@H](CC1CC1)[C@@H](CCC(F)(F)F)C(=O)N[C@H]1N=C(c2ccccc2)c2cccc(F)c2NC1=O	-0.36	-1.04	-3.47	-3.05	-5.54%
CN(C)c1ccccc1CN1CCCN(Cc2ccccc2N(C)C)C1c1ccncc1	0.09	1.84	0.14	0.48	21% (active)
C[C@H]1O[C@@H](O[C@H]2[C@@H](O)C[C@H](O[C@H]3[C@@H](O)C[C@H](O[C@H]4CC[C@@]5(C)[C@H](CC[C@@H]6[C@@H]5C[C@@H](O)[C@]5(C)[C@@H](C7=CC(=O)OC7)CC[C@]65O)C4)O[C@@H]3C)O[C@@H]2C)C[C@H](O)[C@@H]1O [digoxin]	-0.14	-0.96	-7.12	-13.3	-14.5%
C1CCC(NC2CCCCC2)CC1 [dicyclohexylamine]	2.51	6.58	13.2	0.43	-2.8%
CC(C)C(=O)SCCCCC[C@H](NC(=O)OC(C)(C)C)C(=O)NC12CC3CC(CC(C3)C1)C2	-5.42	-0.36	-0.22	2.47	-6.65%
N#Cc1ccc(C2CCCc3cncn32)cc1 (stereo not given) [fadrozole]	1.9	0.56	-1.22	-4.4	-0.19%
O=P(O)(O)C(O)(Cc1cnc2ccccn12)P(=O)(O)O [minodronic-acid]	-2.81	-1.07	-0.4	2.46	-1.52%
Nc1nc(=O)c(Br)c(-c2ccccc2)[nH]1 [bropirimine]	-2.33	1.04	1.75	-0.1	-0.45%
COc1c(O)cc2c(c1O)[C@@H]1O[C@H](CO)[C@@H](O)[C@H](O)[C@H]1OC2=O [bergenin]	-3.29	-2.26	-0.14	0.39	-1.22%
Cc1cc2c(F)c(Oc3ncnn4cc(OC[C@@H](C)OC(=O)[C@H](C)N)c(C)c34)ccc2[nH]1 [brivanib-alaninate]	-0.11	4.65	1.96	-0.19	-7.17%
CN(C)C(=O)[C@H](O)[C@H](Cc1ccccc1)NC(=O)c1cc2cc(Cl)ccc2[nH]1	0.8	-0.29	-0.45	1.2	4.47%
N=C(N)SCCc1ccc(OCc2ccc([N+](=O)[O-])cc2)cc1	1.92	-1.12	-0.47	-2.92	-4.41%
O=C(CC12CC3CC(CC(C3)C1)C2)Nc1cccc2nc(NCCNCCO)ccc12	3.46	8.07	0.57	4.43	4.98%
OC(CCCN1CCN(c2ncc(F)cn2)CC1)c1ccc(F)cc1 (stereo not given)	-3.3	-0.94	3.34	4.34	0.33%
CC(=O)Nc1nc2c(Oc3cc(-c4ccc(C(F)(F)F)cc4)ncn3)cccc2s1	1.07	0.66	2.03	2.31	1.83%
CCCN1CCCC(c2cccc(O)c2)C1 (stereo in doubt) [preclamol]	-0.2	-0.3	0.42	1.02	-1.58%
C[C@H](Nc1ncnc2[nH]cnc12)c1nc2ccc(F)cc2c(=O)n1-c1ccccc1 [acalisib]	0.46	-0.64	0.1	-0.64	-5.35%
CCOC(=O)c1ccc(OC(=O)CCCCCNC(=N)N)cc1 [gabexate]	-0.03	-1.96	1.38	3.6	3.31%

Structure (SMILES)	inhibition of SARS-CoV-2 cytopathic effect (1 nM) [%]	inhibition of SARS-CoV-2 cytopathic effect (8.33 nM) [%]	inhibition of SARS-CoV-2 cytopathic effect (100 nM) [%]	inhibition of SARS-CoV-2 cytopathic effect (833.33 nM) [%]	inhibition of SARS-CoV-2 cytopathic effect (10000 nM)
CCCC[C@H]1C(=O)N(c2ccccc2)N(c2ccc(O)cc2)C1=O [oxyphenbutazone]	0.53	1.14	1.48	3.6	10.9%
CN1CCC(=C2c3ccccc3Sc3ccccc32)CC1 [pimethixene]	1.38	0.84	-0.63	-0.47	-3.2%
CCOC(=O)c1ncn2c1CN(C)C(=O)c1cc(F)ccc1-2 [flumazenil]	-5.56	-4.56	-4.89	-4.65	-1.96%
COc1cc(C(=O)NCc2ccc(OCCN(C)C)cc2)cc(OC)c1OC [trimethobenzamide]	-2.2	-1.41	2.21	-1.81	-0.65%
CCCCC1C(=O)N(c2ccccc2)N(c2ccccc2)C1=O [phenylbutazone]	-0.14	0.89	0.31	0.4	0.88%
O=C(c1c(F)ccc(NS(=O)(=O)N2CC[C@@H](F)C2)c1F)c1c[nH]c2ncc(-c3cnc(C4CC4)nc3)cc12	3.26	-1.73	-2.71	-1.89	-5.07%
CCN(CC)CCOC(=O)C1(c2ccc([N+](=O)[O-])cc2)CCCC1 [nitrocaramiphen]	-3.06	1.17	1.69	-0.19	-0.92%
Cc1c(CN(C)C(=O)/C=C/c2cnc3c(c2)CCC(=O)N3)oc2ccccc12	0.18	-1.15	1.59	0.21	-1.4%
O=C1N(c2ccccc2)c2ccccc2C1(Cc1ccncc1)Cc1ccncc1 [linopirdine]	2.06	0.32	1.23	-0.29	1.14%
O=C(CCCN1CCN(c2ccccn2)CC1)c1ccc(F)cc1 [azaperone]	0	-7.58	-6.03	-5.15	0.26%
Cc1ccc(NC2=CC(=O)c3sc(C)nc3C2=O)cc1 [ryuvidine]	1.42	4.18	4.56	6.56	-20.4%
CC1(C)C(=O)N(c2ccc(C#N)c(C(F)(F)F)c2)C(=O)N1CCCCO	2.69	0.32	4.71	0.45	1.21%
N#C[C@@H]1CCCN1C(=O)CNC12CC3CC(CC(O)(C3)C1)C2 [vildagliptin]	0.17	-0.28	-0.35	-0.2	1.3%
CC[N+](C)(CC)CC(=O)Nc1c(C)cccc1C [N-methyllidocaine-iodide]	1.32	2.44	0.64	1.63	1.7%
C=C[C@@]1(C)CC(=O)[C@]2(O)[C@@]3(C)[C@@H](O)CCC(C)(C)[C@@H]3[C@H](OC(=O)CCN(C)C)[C@H](OC(C)=O)[C@@]2(C)O1 [colforsin-daproate]	0.4	-2.13	-3.35	3.07	29.6% (active)
CCOc1c2c(c(OCC)c3ccccc13)C(=O)N(c1ccc(CC(=O)NS(=O)(=O)c3ccccc3)cc1)C2	2.87	0.35	0.73	-1.03	0.05%
CCn1c(=O)c2c(nc(/C=C/c3ccc(OC)c(OC)c3)n2C)n(CC)c1=O [istradefylline]	1.05	-1.49	-0.91	-0.33	2.33%
C[C@@H](O[C@H]1OCCN(Cc2nn(P(=O)(O)O)c(=O)[nH]2)[C@H]1c1ccc(F)cc1)c1cc(C(F)(F)F)cc(C(F)(F)F)c1 [fosaprepitant-dimeglumine]	-0.45	3.23	1	-0.01	-0.52%
CC(C)[C@@H](CN1CC[C@@](C)(c2cccc(O)c2)[C@@H](C)C1)NC(=O)[C@H]1Cc2ccc(O)cc2CN1	-0.76	1.45	-1.62	-1.16	-4.59%
